Source: PubChem BioAssay (NCATS)
Results filed as inconclusive are left out. A number with no mark means an inactive call. Activity calls are given as the source filed them. The call rests on the fitted dose curve; in most records, active means well fitted cell-killing curve with a large enough effect; inconclusive means small, poorly fitted or top-dose-only effect, or effect the other way; inactive means no such curve, though single readings can be large or run the other way.

Experiments:
[1] = Quantitative High-Throughput drug screen in 47 multiple myeloma cell lines against the NCATS MIPE library collection: OCIMY7_PLB cell viability assay (AID 1918987); conditions: OCI-MY7 myeloma viability, CellTiter-Glo ATP, 48 h; viability (% of DMSO): at 45.8 µM (top of the series); further: nearly all actives have a fitted effect of over 65% in size
In short: (§1)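 qHTS format: cells plated (500/well), pin-dosed with MIPE 4.0 compounds, kept 48 h at 37 °C. Readout was CellTiter-Glo luminescence, median RLU.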

[2] = Quantitative High-Throughput drug screen in 47 multiple myeloma cell lines against the NCATS MIPE library collection: OCIMY5_PLB cell viability assay (AID 1918988); further: nearly all actives have a fitted effect of over 65% in size
In short: as §1

[3] = Quantitative High-Throughput drug screen in 47 multiple myeloma cell lines against the NCATS MIPE library collection: OPM1_PLB cell viability assay (AID 1918989); further: nearly all actives have a fitted effect of over 40% in size
In short: as §1

[4] = Quantitative High-Throughput drug screen in 47 multiple myeloma cell lines against the NCATS MIPE library collection: SKMM1_PLB cell viability assay (AID 1919863); conditions: SKMM1 myeloma viability, CellTiter-Glo ATP, 48 h; viability: stronger effect = lower value; further: nearly all actives have a fitted effect of over 35% in size
In short: as §1

[5] = Quantitative High-Throughput drug screen in 47 multiple myeloma cell lines against the NCATS MIPE library collection: U266_ATCC cell viability assay (AID 1919864); further: nearly all actives have a fitted effect of over 35% in size;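 on viability (% of DMSO control): 0% = media-only wells without cells and 100% = DMSO-only wells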
In short: as §1

[6] = Quantitative High-Throughput drug screen in 47 multiple myeloma cell lines against the NCATS MIPE library collection: XG6_PLB cell viability assay (AID 1919865); further: nearly all actives have a fitted effect of over 40% in size
In short: as §1

[7] = Quantitative High-Throughput drug screen in 47 multiple myeloma cell lines against the NCATS MIPE library collection: XG1_PLB cell viability assay (AID 1919866); further: nearly all actives have a fitted effect of over 35% in size
In short: as §1

[8] = Quantitative High-Throughput drug screen in 47 multiple myeloma cell lines against the NCATS MIPE library collection: VP6_DJ cell viability assay (AID 1919867); further: nearly all actives have a fitted effect of over 40% in size;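 on viability (% of DMSO): 100% = DMSO-only wells and 0% = wells with media alone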
In short: as §1

[9] = Quantitative High-Throughput drug screen in 47 multiple myeloma cell lines against the NCATS MIPE library collection: UTMC2_PLB cell viability assay (AID 1919868); conditions: CellTiter-Glo ATP luminescence, 48 h; viability (% of DMSO control): at 45.8 µM (top of the series); further: nearly all actives have a fitted effect of over 55% in size;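 on viability (% of DMSO control): 100% = DMSO-only wells and 0% = media-only wells without cells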
In short: as §1

[10] = Quantitative High-Throughput drug screen in 47 multiple myeloma cell lines against the NCATS MIPE library collection: PE2_PLB cell viability assay (AID 1919869); further: nearly all actives have a fitted effect of over 35% in size
In short: as §1
Potency means the concentration at half of the fitted maximal effect.

Compound	Potency [1]	Potency [2]	Potency [3]	Potency [4]	Potency [5]	Potency [6]	Potency [7]	Potency [8]	Potency [9]	Potency [10]	viability [4]	viability (% of DMSO) [1]
Cn1cnc(=N)c2[nH]cnc21	66.2 nM (active)	132 nM (active)	66.2 nM (active)	209 nM (active)	235 nM (active)	132 nM (active)	166 nM (active)	66.2 nM (active)	93.5 nM (active)	332 nM (active)	–	–
Cn1cc(CNCC2CCN(c3ncc(C(=O)NO)cn3)CC2)c2ccccc21	33.2 nM (active)	16.6 nM (active)	11.8 nM (active)	59 nM (active)	37.2 nM (active)	83.3 nM (active)	52.6 nM (active)	13.2 nM (active)	18.7 nM (active)	118 nM (active)	–	–
COc1cc(C=CC(=O)CC(=O)C=Cc2ccc(O)c(OC)c2)ccc1O	2150 nM (active)	12100 nM (active)	3820 nM (active)	15200 nM (active)	34000 nM (active)	10800 nM (active)	6790 nM (active)	9590 nM (active)	21500 nM (active)	4810 nM (active)	–	–
O=C1NCCc2[nH]c(-c3ccncc3)cc21	2090 nM (active)	8330 nM (active)	4690 nM (active)	5260 nM (active)	2640 nM (active)	1870 nM (active)	2090 nM (active)	3720 nM (active)	3720 nM (active)	1870 nM (active)	–	–
COc1cc(O)c2c(c1)C1OC1C[C@H](O)[C@H](O)C(=O)C=CC[C@H](C)OC2=O (some centres not stated)	372 nM (active)	3720 nM (active)	5260 nM (active)	4690 nM (active)	4690 nM (active)	4690 nM (active)	2640 nM (active)	1660 nM (active)	10500 nM (active)	2350 nM (active)	–	–
CC(=O)NCC(=O)N1[C@H]2CC[C@H]1c1cc(Nc3ncc(C(F)(F)F)c(NC4CCC4)n3)ccc12	93.5 nM (active)	1180 nM (active)	590 nM (active)	20900 nM (active)	5900 nM (active)	1180 nM (active)	332 nM (active)	833 nM (active)	118 nM (active)	1660 nM (active)	–	–
COc1cc(C[C@@H](CO)[C@H](CO)Cc2ccc(O)c(OC)c2)ccc1O	1050 nM (active)	332 nM (active)	935 nM (active)	–	469 nM (active)	209 nM (active)	418 nM (active)	372 nM (active)	1320 nM (active)	2350 nM (active)	127%	–
C[C@H](NC(=O)C(C#N)=Cc1cccc(Br)n1)c1ccccc1	743 nM (active)	2640 nM (active)	2090 nM (active)	3720 nM (active)	6620 nM (active)	2350 nM (active)	2090 nM (active)	2350 nM (active)	3320 nM (active)	2640 nM (active)	–	–
CC(C)(O)Cn1c(NC(=O)c2ccc(-c3cn[nH]c3)s2)nc2cc(CN3CCOCC3)ccc21	332 nM (active)	1320 nM (active)	743 nM (active)	2960 nM (active)	1180 nM (active)	1870 nM (active)	743 nM (active)	743 nM (active)	372 nM (active)	1320 nM (active)	–	–
CCc1c(O)cc(O)c(C(=O)c2ccc(OCCN3CCOCC3)c(OC)c2)c1CC(=O)N(CCOC)CCOC	3320 nM (active)	469 nM (active)	662 nM (active)	1320 nM (active)	1050 nM (active)	1480 nM (active)	1180 nM (active)	1180 nM (active)	935 nM (active)	833 nM (active)	–	–
C=CCNc1c(O)cc2c(O)c1C[C@@H](C)C[C@H](OC)[C@@H](O)[C@@H](C)C=C(C)[C@H](OC(N)=O)[C@@H](OC)C=CC=C(C)C(=O)N2	209 nM (active)	235 nM (active)	526 nM (active)	264 nM (active)	418 nM (active)	1050 nM (active)	418 nM (active)	118 nM (active)	418 nM (active)	1480 nM (active)	–	–
O=C(C=CC#Cc1cccc(NS(=O)(=O)c2ccccc2)c1)NO	372 nM (active)	1180 nM (active)	2350 nM (active)	2350 nM (active)	2090 nM (active)	5260 nM (active)	1870 nM (active)	1180 nM (active)	833 nM (active)	3320 nM (active)	–	–
COc1cccc2c1C(=O)c1c(O)c3c(c(O)c1C2=O)C[C@@](O)(C(=O)CO)C[C@H]3O[C@H]1C[C@H](N)[C@H](O)[C@H](C)O1	166 nM (active)	166 nM (active)	526 nM (active)	209 nM (active)	–	132 nM (active)	296 nM (active)	264 nM (active)	118 nM (active)	118 nM (active)	–	–
COc1cc2c(cc1OC)[C@@H]1C(=O)c3ccc4c(c3O[C@@H]1CO2)C=CC(C)(C)O4	418 nM (active)	148 nM (active)	10500 nM (active)	13200 nM (active)	–	105 nM (active)	6620 nM (active)	41.8 nM (active)	418 nM (active)	7430 nM (active)	–	–
CCNC(=O)c1cc2c(-c3cc(OCCN4CCCC4)c(Cl)cc3Cl)nc(N)nc2s1	372 nM (active)	743 nM (active)	833 nM (active)	2350 nM (active)	–	1660 nM (active)	833 nM (active)	743 nM (active)	1480 nM (active)	1660 nM (active)	–	–
NC(=O)c1cccc(-c2cccc(OC(=O)NC3CCCCC3)c2)c1	inactive	29600 nM (active)	inactive	–	inactive	inactive	–	inactive	inactive	inactive	110%	–
Cn1c(Nc2ccc(C(F)(F)F)cc2)nc2cc(Oc3ccnc(-c4ncc(C(F)(F)F)[nH]4)c3)ccc21	3720 nM (active)	9350 nM (active)	16600 nM (active)	20900 nM (active)	6620 nM (active)	5900 nM (active)	–	13200 nM (active)	16600 nM (active)	16600 nM (active)	–	–
CC(O)(C#Cc1ccc2c(c1)N(c1nc(N)ncc1Cl)CC2)c1nccs1 (configuration not stated)	2640 nM (active)	20900 nM (active)	14800 nM (active)	–	16600 nM (active)	4180 nM (active)	4690 nM (active)	5260 nM (active)	4180 nM (active)	8330 nM (active)	–	–
C=C1C(=CC=C2CCC[C@]3(C)[C@@H]([C@H](C)CCCC(C)(C)O)CC[C@@H]23)C[C@@H](O)C[C@@H]1O	6620 nM (active)	3320 nM (active)	5260 nM (active)	–	4180 nM (active)	3720 nM (active)	5260 nM (active)	5260 nM (active)	5260 nM (active)	13200 nM (active)	–	–
COc1ccc(S(=O)(=O)Nc2cccnc2Nc2ccc(O)cc2)cc1	37.2 nM (active)	37.2 nM (active)	235 nM (active)	37.2 nM (active)	1050 nM (active)	–	16.6 nM (active)	187 nM (active)	–	148 nM (active)	–	–
C[C@H](NCc1ccc(OCc2cccc(F)c2)cc1)C(N)=O	3320 nM (active)	7430 nM (active)	2640 nM (active)	18700 nM (active)	–	1660 nM (active)	3720 nM (active)	2350 nM (active)	1180 nM (active)	2090 nM (active)	–	–
NS(=O)(=O)OC[C@@H]1C[C@@H](n2ccc3c(N[C@H]4CCc5ccccc54)ncnc32)C[C@H]1O	743 nM (active)	16600 nM (active)	16600 nM (active)	1050 nM (active)	8330 nM (active)	–	332 nM (active)	1480 nM (active)	–	–	–	–
COc1cc(OC)c(C=CS(=O)(=O)Cc2ccc(OC)c(NCC(=O)O)c2)c(OC)c1	264 nM (active)	590 nM (active)	332 nM (active)	235 nM (active)	526 nM (active)	833 nM (active)	–	372 nM (active)	166 nM (active)	469 nM (active)	–	–
CC(=O)O[C@@]12CO[C@H]1C[C@H](O)[C@@]1(C)C(=O)[C@H](O)C3=C(C)[C@@H](OC(=O)C(O)[C@@H](NC(=O)OC(C)(C)C)c4ccccc4)C[C@@](O)([C@@H](OC(=O)c4ccccc4)[C@@H]21)C3(C)C (some centres not stated)	inactive	inactive	inactive	–	–	inactive	inactive	inactive	inactive	inactive	60%	–
CNC(=O)c1cccc(-c2ccc3c(N4CCOC[C@H]4C)nc(N4CCOC[C@H]4C)nc3n2)c1	–	5900 nM (active)	105 nM (active)	–	469 nM (active)	83.3 nM (active)	11.8 nM (active)	13.2 nM (active)	59 nM (active)	83.3 nM (active)	–	66.1% (active)
N#Cc1c(NC(=O)c2cccc3ccccc23)sc2c1CCCC2	187 nM (active)	187 nM (active)	469 nM (active)	526 nM (active)	–	148 nM (active)	83.3 nM (active)	296 nM (active)	418 nM (active)	526 nM (active)	–	–
Cc1cc(Nc2ncc3c(n2)N(C)C(=O)N(c2cc(NC(=O)c4cccc(C(F)(F)F)c4)ccc2C)C3)n(C)n1	526 nM (active)	935 nM (active)	235 nM (active)	–	1320 nM (active)	935 nM (active)	2350 nM (active)	935 nM (active)	418 nM (active)	743 nM (active)	–	–
